Reference: PubChem BioAssay AID977607 (Broad Institute, 2014)
The whole screen tested about 1,500 compounds, of which about 460 (31%) were called active. Not shown: some 1% with an inconclusive outcome. Not all results are given here. Measured potencies and affinities stand elsewhere. Values without a mark were called inactive.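 How the source made its calls: active means curve reaches 40% activation over neutral controls at an AC40 no higher than the top valid tested concentration; inconclusive means no clear call, values can overlap the other calls; inactive means signal moving opposite to the expected increase, and the rest.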

Assay: GLuc-reported insulin release enhancers, glucose-stimulated beta cells – cell-based, INS-1E, Gaussia luciferase, luminescence, cherry-pick, set 2, dose response (AID 977607);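 further: 0% = median of the plate neutral control wells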
Details: INS-1E GLuc insulin secretion reporter, 2-3 h, active compounds read high
[1] = at 35 µM, 100% = signal doubled over neutral wells unless noted

COc1ccc(CN(C)C(=O)c2cc(-c3ccc(OC)c(OC)c3)nc3ccccc23)c(OC)c1
max activation [1]: -23.5%

COc1ccc(-c2cc(C(=O)N(C)Cc3ccc(OC)c(OC)c3OC)c3ccccc3n2)cc1OC
max activation [1]: 13.2% [at 11 µM, 100% = signal doubled over neutral wells]

c1cn2cc(-c3ccc(CN4CCOCC4)cc3)ccc2n1
max activation [1]: -25.5% [at 3.8 µM, 100% = signal doubled over neutral wells]

O=c1[nH]c2cc(Cl)ccc2n(CCNc2ncc(C(F)(F)F)cc2Cl)c1=O
max activation [1]: -28.9% [at 3.8 µM, 100% = signal doubled over neutral wells]

COc1ccc(-c2cc3nc4ccccc4n3c(N)c2C#N)cc1
max activation [1]: -29% [at 0.135 µM, 100% = signal doubled over neutral wells]

O=C(O)c1ccc(-c2nc(-c3ccccc3)c(-c3cccs3)[nH]2)cc1
max activation [1]: 6.45% [at 1.2 µM, 100% = signal doubled over neutral wells]

COc1ccc(-c2ocnc2C(=O)Nc2ccc(N3CCOCC3)cc2N2CCOCC2)cc1OC
max activation [1]: -29.2%

COc1ccc(C2CC(c3ccc(OC)c(OC)c3)=NN2C(=O)c2ccccc2)cc1 (configuration not stated)
max activation [1]: -8.01% [at 0.0016 µM, 100% = signal doubled over neutral wells]

O=c1c2ccccc2c(-c2ccccc2)nn1-c1ccccn1
max activation [1]: -14.4%

COc1cc2c3nnc(-c4ccccc4)c-3cn(Cc3ccccc3F)c2cc1OC
max activation [1]: -22.1% [at 0.135 µM, 100% = signal doubled over neutral wells]

COc1ccc(CNC(=O)C2Cc3c(-c4cccc(F)c4)ccnc3O2)cc1OC (configuration not stated)
max activation [1]: -18.6% [at 0.015 µM, 100% = signal doubled over neutral wells]

COc1ccccc1Cn1c(=O)oc2ccccc21
max activation [1]: -27.7% [at 0.005 µM, 100% = signal doubled over neutral wells]

FC(F)(F)c1ccc(Cl)c(-n2c(Cc3cccs3)n[nH]c2=S)c1
max activation [1]: -14.3% [at 0.005 µM, 100% = signal doubled over neutral wells]

COc1ccc(/C=C2/SC(=O)N(NS(=O)(=O)c3ccccc3)C2=S)cc1OC
max activation [1]: -21.6% [at 0.015 µM, 100% = signal doubled over neutral wells]

CC1(C)CCCC(C)(C)N1CC(O)COCCOc1ccc(Br)cc1 (configuration not stated)
max activation [1]: -12.4%

CCS(=O)(=O)c1nc(S(=O)(=O)c2ccc(C)cc2)c(N2CCC(O)CC2)s1
max activation [1]: -18.3% [at 0.42 µM, 100% = signal doubled over neutral wells]

Cc1ccc2c(=O)cc(C(=O)NC3CCS(=O)(=O)C3)oc2c1C (configuration not stated)
max activation [1]: -12.4% [at 0.046 µM, 100% = signal doubled over neutral wells]

Cc1ccnc(NS(=O)(=O)c2ccc(NC(=O)CCc3ccccc3)cc2)n1
max activation [1]: 33.7% [at 1.2 µM, 100% = signal doubled over neutral wells]

CCC(=O)Nc1ccc(C(=O)N/N=C/c2cccnc2)cc1
max activation [1]: -26.1% [at 3.8 µM, 100% = signal doubled over neutral wells]

COc1ccc2oc(C(=O)Nc3nnc(C)s3)c(C)c2c1
max activation [1]: -20% [at 0.015 µM, 100% = signal doubled over neutral wells]

CCc1nc(N)nc(N)c1-c1ccc(Cl)c(N=[N+]=[N-])c1
max activation (at 0.046 µM, 100% = signal doubled over neutral wells): -14.5%
max activation (at 1.2 µM, 100% = signal doubled over neutral wells): -22.8%

Cc1ccc(-c2csc(NC(=O)CCCc3cccs3)n2)cc1
max activation [1]: 22% [at 0.42 µM, 100% = signal doubled over neutral wells]

CCCc1nc2n[nH]c(N)c2c2c1COC(C)(C)C2
max activation [1]: 19.9%

COc1ccc(CN(C)C(=O)COc2cccc(-n3cnnn3)c2)cc1OC
max activation [1]: 25.6%

COc1ccc(-c2cc(C(=O)N3CCCCCC3)no2)cc1OC
max activation [1]: -22% [at 3.8 µM, 100% = signal doubled over neutral wells]

COc1ccccc1CNS(=O)(=O)c1cc(-c2cc(C)no2)ccc1C(C)C
max activation [1]: -29.2%

COCCNC(=O)c1ccc(N(C)S(=O)(=O)c2ccc(OC)c(OC)c2)cc1
max activation [1]: 19.5% [at 0.005 µM, 100% = signal doubled over neutral wells]

C=CCc1cccc(/C=N/NC(=O)CCC(=O)Nc2ccc(C)cc2)c1O
max activation [1]: -34.3%

O=C(N/N=C/c1cc(Cl)ccc1O)c1ccc(Br)cc1
max activation [1]: -24.4% [at 3.8 µM, 100% = signal doubled over neutral wells]

Cc1nc2ccccc2c(=O)n1/N=C/c1ccc(N(C)C)cc1
max activation [1]: -10.6% [at 1.2 µM, 100% = signal doubled over neutral wells]

CCc1nc2c(OCCC3CCCCC3)cccn2c1N(C)C(=O)c1ccco1
max activation [1]: -35%

Cc1ccccc1CN(C)Cc1cc(=O)oc2c(C)c(C)ccc12
max activation [1]: -33.3%

O=C(c1ccccc1)N(C(=O)c1ccccc1)N1CCCC1
max activation [1]: 28.2% [at 0.046 µM, 100% = signal doubled over neutral wells]

O=C(O)CCN1c2ccccc2Sc2ccccc21
max activation [1]: -23% [at 3.8 µM, 100% = signal doubled over neutral wells]

O=C(CCc1ccccc1)NNC(=O)COc1ccccc1Cl
max activation [1]: 22.3% [at 0.42 µM, 100% = signal doubled over neutral wells]

COc1ccc(/C=N/Nc2ncnc3c2[nH]c2ccccc23)c(OC)c1OC
max activation [1]: -28.4% [at 0.005 µM, 100% = signal doubled over neutral wells]

c1ccc2c(N3CCCCC3)nc(N3CCCC3)nc2c1
max activation [1]: 34.7%

O=S(=O)(N1CCOCC1)n1c(Cc2ccccc2)nc2ccccc21
max activation [1]: -18.5% [at 0.046 µM, 100% = signal doubled over neutral wells]

CCOC(=O)C1CCCN(C(=O)c2cccnc2Oc2ccccc2)CC1 (configuration not stated)
max activation [1]: 48.6% [at 1.2 µM, 100% = signal doubled over neutral wells]

COc1ccc(CCNCc2cc3ccc(C)cc3[nH]c2=O)cc1OC
max activation [1]: 20.9% [at 11 µM, 100% = signal doubled over neutral wells]

COC(=O)[C@]1(Cc2ccccc2)N[C@H](CN(C)C(=O)Nc2ccc(C)cc2)[C@@H]2C(=O)N(C)C(=O)[C@@H]21
max activation [1]: -13.8% [at 11 µM, 100% = signal doubled over neutral wells]

O=C(NCc1ccc(Cl)cc1)c1cc(=O)[nH]c2ccc(S(=O)(=O)N3CCOCC3)cc12
max activation [1]: 27.5% [at 0.005 µM, 100% = signal doubled over neutral wells]

O=C(Nc1ccc(S(=O)(=O)N2CCOCC2)cc1)c1ccc(=O)[nH]c1
max activation [1]: -14.6% [at 0.046 µM, 100% = signal doubled over neutral wells]

CCN(Cc1ccccc1)S(=O)(=O)c1ccccc1Br
max activation [1]: -30.7%

CC/C(O)=C1\C(=O)CC(C)(C)CC1=Nc1ccccc1C
max activation [1]: -12.4% [at 0.046 µM, 100% = signal doubled over neutral wells]

CCc1onc(C)c1C(=O)Nc1ccc(N2CCOCC2)cc1
max activation [1]: -20.7% [at 11 µM, 100% = signal doubled over neutral wells]

CCCC(=O)Nc1ccc(N2CCN(S(C)(=O)=O)CC2)cc1
max activation [1]: -16% [at 11 µM, 100% = signal doubled over neutral wells]

CCn1c(C)nc2cc(S(=O)(=O)C(F)(F)F)ccc21
max activation [1]: -18% [at 0.135 µM, 100% = signal doubled over neutral wells]

COC(=O)c1scc(C)c1NC(=O)CC1NCCNC1=O (configuration not stated)
max activation [1]: -9.21% [at 0.0016 µM, 100% = signal doubled over neutral wells]

O=C(c1ccc2c(c1)OCO2)N1CCN(S(=O)(=O)c2ccccc2)CC1
max activation [1]: -16.9% [at 0.42 µM, 100% = signal doubled over neutral wells]

O=C(O)c1ccc(S(=O)(=O)NCc2ccc3c(c2)OCO3)cc1
max activation [1]: -14.4% [at 0.42 µM, 100% = signal doubled over neutral wells]

COc1ccc(S(=O)(=O)N(C)c2ccc(C(=O)NCC3CCCO3)cc2)cc1OC (configuration not stated)
max activation [1]: -7.27% [at 1.2 µM, 100% = signal doubled over neutral wells]

CC(=O)c1cccc(Nc2ncnc3ccc(Br)cc23)c1
max activation [1]: -20.3% [at 0.0016 µM, 100% = signal doubled over neutral wells]

COC(=O)COc1ccc(C)cc1-n1nc2ccccc2n1
max activation [1]: 22.5%

CCOc1cc(C(=O)N(C)CC(=O)Nc2cccc3ccccc23)ccc1OC
max activation [1]: 18.1% [at 11 µM, 100% = signal doubled over neutral wells]

COc1cccc(-c2nnn(CC(=O)O)n2)c1
max activation [1]: -16%
